# Experimental data from publication PMC4336329 (PLoS ONE, 2015).
# The whole screen tested about 310,000 compounds, of which about 14,000 (4.5%) showed an effect of 50% or more. The effect is printed as a negative number. The full list was thinned out, with strong results kept by preference.
# Molecular target: human ether-à-go-go-related gene (hERG) potassium channel (human, UniProt Q12809)
# Assay: primary screen, population patch clamp on CHO cells stably expressing hERG; higher = less effect of the substance
# 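Note: peak tail current of the secondary pulse compared with the same well before compound.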
# human ether-à-go-go-related gene (hERG) potassium channel, sequence (Q12809 whole entry, looked up): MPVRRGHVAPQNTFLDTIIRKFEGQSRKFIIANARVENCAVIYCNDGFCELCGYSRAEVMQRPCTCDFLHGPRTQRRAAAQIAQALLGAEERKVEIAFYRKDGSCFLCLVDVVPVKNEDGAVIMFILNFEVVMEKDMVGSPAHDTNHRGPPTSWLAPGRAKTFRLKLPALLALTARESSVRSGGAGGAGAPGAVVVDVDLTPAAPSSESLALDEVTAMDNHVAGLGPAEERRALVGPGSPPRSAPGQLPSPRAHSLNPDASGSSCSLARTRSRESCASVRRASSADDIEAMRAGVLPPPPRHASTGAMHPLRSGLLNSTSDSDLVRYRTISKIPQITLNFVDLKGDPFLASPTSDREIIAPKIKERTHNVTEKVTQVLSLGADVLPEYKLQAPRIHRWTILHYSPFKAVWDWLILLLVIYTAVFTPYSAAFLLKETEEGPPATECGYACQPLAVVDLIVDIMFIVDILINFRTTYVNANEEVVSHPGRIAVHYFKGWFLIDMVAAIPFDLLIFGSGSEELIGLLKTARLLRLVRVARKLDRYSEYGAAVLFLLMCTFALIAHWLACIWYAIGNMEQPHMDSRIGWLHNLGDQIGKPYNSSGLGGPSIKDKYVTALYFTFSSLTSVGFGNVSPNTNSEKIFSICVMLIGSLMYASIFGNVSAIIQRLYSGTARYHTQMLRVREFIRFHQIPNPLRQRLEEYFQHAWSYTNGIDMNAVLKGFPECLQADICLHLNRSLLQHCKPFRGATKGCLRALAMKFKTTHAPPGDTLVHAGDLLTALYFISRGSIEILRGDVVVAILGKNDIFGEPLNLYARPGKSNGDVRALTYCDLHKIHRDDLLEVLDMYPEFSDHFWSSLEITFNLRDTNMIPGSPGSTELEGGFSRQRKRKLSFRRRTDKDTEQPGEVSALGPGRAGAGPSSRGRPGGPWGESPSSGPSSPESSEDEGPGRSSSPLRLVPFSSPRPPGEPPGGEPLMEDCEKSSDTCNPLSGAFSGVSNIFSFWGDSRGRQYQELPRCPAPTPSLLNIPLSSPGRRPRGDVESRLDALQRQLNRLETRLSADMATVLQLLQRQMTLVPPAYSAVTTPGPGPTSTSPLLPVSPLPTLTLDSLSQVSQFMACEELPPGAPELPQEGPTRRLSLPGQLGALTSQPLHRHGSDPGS
row,Structure (SMILES),"hERG current change (%, negative = inhibition) at 10uM [%]"
1,COc1ccccc1OCC(=O)N/N=C1/C=C(C)CC1,-3.82
2,COc1ccccc1OCC(=O)Nc1ncc(C)s1,-6.77
3,CN(CC1CCCN(CCc2ccc(Cl)cc2)C1)C(=O)c1ccco1 (stereo not shown),-25.5
4,Cl.Fc1ccc(CN2C3=NCCCN3c3ccccc32)cc1,-71.2
5,Cc1c(C(=O)N2CCC3(CC2)OCCO3)sc2ncnc(N3CCc4ccccc4C3)c12,-33.7
6,COc1ccc(CN2CCN(Cc3ccon3)CC2CCO)c(C)c1C (stereo not shown),-37.3
7,O=S1(=O)c2cccc3cccc(c23)N1Cc1ccc(-c2nnco2)cc1,7.2
8,CCC(CC)COC(=O)C1=C(C)NC(=O)NC1c1ccc([N+](=O)[O-])cc1 (stereo not shown),11.6
9,Cc1ccc(NC(=O)CCCCCN2C(=O)[C@@H]3Cc4ccccc4CN3C2=O)cc1,-12.1
10,Cc1cccc(CCNC(=O)COc2cc(=O)n(C)c3ccccc23)c1,-17.6
11,CCOc1cc(C)c(C(C)C)cc1S(=O)(=O)n1cnc(C)c1,-18.7
12,CCCCCOC(=O)Cn1c(=O)oc2ccccc21,0.0173
13,COc1ccccc1N1CCN(C(=O)c2cc3cc(F)ccc3[nH]2)CC1,15.8
14,CSc1nnc(-c2ccc(Br)s2)n1C,1.98
15,CCOC(=O)N1CCN(Cc2nc3cc(NC(C)=O)ccc3n2CC)CC1,14.9
16,COc1ccc2c(c1)C1C=CCC1C(c1cc3c(cc1Br)OCO3)N2 (stereo not shown),1.4
17,CCN1CCN(S(=O)(=O)c2ccc(Cl)c(C(=O)N(C)Cc3ccc(F)cc3)c2)CC1,-25.1
18,CC(C)(C)c1csc(NC(=O)c2c(F)c(F)c(F)c(F)c2F)n1,-63.9
19,CN(C)S(=O)(=O)c1ccc(N2CCCC2)c(C(=O)Nc2ccc(N3CCOCC3)cc2)c1,-7.91
20,COC(=O)C1=C(c2ccc(F)cc2OCc2ccccc2)C[C@@H]2CC[C@H]1N2C(=O)NC1CC1,-10.4
21,Brc1ccccc1-c1nnc(COc2ncnc3c2cnn3-c2ccccc2)o1,7.27

row,Structure (SMILES),"hERG current change (%, negative = inhibition) at 10uM [%]"
1,CCCN(C(=O)Cn1ncc2c(=O)oc3ccccc3c21)c1cccc(C)c1,-54.3
2,O=C(NCCCn1ccnc1)/C(=C\c1cccs1)NC(=O)c1ccccc1,-69
3,CCOC(=O)C1(Cc2ccc(Cl)cc2)CCN(C(=O)c2cnc(C)cn2)CC1,-57.1
4,c1ccc(-c2cc(-c3ccccc3)n3ncnc3n2)cc1,-49.5
5,CCOC(=O)Cn1c(-c2ccc(OC)cc2)c(-c2ccc(OC)cc2)nnc1=O,9.79
6,OCC#CC[N+]1(CC#Cc2ccccc2)CCCC1.[Br-],14.5
7,CC(CN1CCCCC1)C(=O)NNC(=O)C12CC3CC(CC(C3)C1)C2 (stereo not shown),3.74
8,CCN(CC)C(=O)CC(c1ccc(N(C)C)cc1)c1c(O)cc(OC)cc1OC (stereo not shown),18.7
9,CCN(CC)CCNC(=S)Nc1ccc2nc(N3CCCC3)cc(C)c2c1,-8.93
10,CSCC[C@H](NC(=O)COc1ccc(Cl)cc1Cl)c1nc2ccccc2[nH]1,14.7
11,Cc1cc(SCC(=O)NCCN2C(=O)CSC2=O)nc2c(C)cccc12,0.207
12,CCOc1ccc(S(=O)(=O)NCCc2cn3ccccc3n2)cc1,-11
13,O=C(Cn1nc(-c2ccccc2)ccc1=O)N1CCOCC1,-6.25
14,COc1ccc(CN(C)Cc2c(O)ccc3ccccc23)cc1,-24.7
15,Cc1cc(C)nc(NC(=O)c2c(F)c(F)c(F)c(C(=O)Nc3cc(C)cc(C)n3)c2F)c1,-8.14
16,C=C1CC[C@@]2(O)[C@H]3Cc4ccc(O)c5c4[C@@]2(CCN3CC2CC2)[C@H]1O5,-2.73
17,COc1ccc(C[C@H]2CN3C(=NC[C@@H]3C(C)C)N2CCNC(=O)c2ccc(C)c(Br)c2)cc1,-79
18,CCCCC(=O)N1CCN(c2nc3ccc(OCC)cc3s2)CC1,-35.5
19,O=c1nc(N2CCOCC2)ccn1-c1nc(-c2ccccc2)oc1-c1ccccc1,-9.71
20,O=C(C1CCCCC1)N(Cc1ccccc1)c1ccccn1,1.25
21,O=C(OCc1ccccc1)N1CCOCCN(C(=O)OCc2ccccc2)CCOCC1,-64

row,Structure (SMILES),"hERG current change (%, negative = inhibition) at 10uM [%]"
1,Cl.c1ccc(CN2CCN(c3nc(N4CCOCC4)c4ccccc4n3)CC2)cc1,-70.3
2,COc1cc(/C=N/NC(=O)[C@H](Cc2c[nH]c3ccccc23)NC(=O)OCC(C)C)cc([N+](=O)[O-])c1O,10.3
3,O=C(c1ccc(Br)o1)N1CCN(Cc2ccccc2Cl)CC1,-12.6
4,COCc1c(C(=O)N2CCN(Cc3nc4ccccc4s3)CC2)oc2ccccc12,-72.5
5,CCN(CCCNC(=O)C1CCC(=O)N1Cc1ccc(F)cc1)c1cccc(C)c1 (stereo not shown),-18.3
6,COc1cc(C2NC(=O)NC(C)=C2C(C)=O)cc(OC)c1OC (stereo not shown),9.41
7,CC1CCN(S(=O)(=O)c2ccc(NC(=O)[C@@H]3CCCC[C@@H]3C(=O)O)cc2)CC1,9.64
8,CCn1c(SCC(=O)Nc2ccc(OC)c(OC)c2)nnc1-c1cccs1,-14.1
9,Cc1cc(N2CCN(c3nnnn3-c3ccccc3)CC2)n2ncnc2n1,-60.2
10,Cc1cc(NCc2ccccn2)ccc1Br,-16.5
11,CSc1nnc(-c2ccccc2)n1C,5.22
12,CC1=C/C(=N\NC(=O)c2ccc(O)cc2)CC1,20.8
13,C=CCn1cc(C(=O)NCc2ccc(Cl)cc2)c(=O)c2cc(S(=O)(=O)N(CC)CC)ccc21,-22.5
14,CCOC(=O)C1(Cc2ccc(Cl)cc2)CCN(C(=O)C2=NNC(=O)CC2)CC1,-69.6
15,CCOc1ccc2nc(CN3CCN(Cc4ccsc4)C(CCO)C3)ccc2c1 (stereo not shown),-47
16,OC(COC(c1ccccc1)c1ccccc1)CN1CCN(c2ccccn2)CC1 (stereo not shown),-74.7
17,COc1cc(-c2noc(C)c2C#CCO)cc(OC)c1OC,6.47
18,O=C1Cc2cc(S(=O)(=O)NCc3ccccc3Cl)cc3c2N1CCC3,6.14
19,O=S(=O)(c1ccccc1F)N1CCN(CCc2ccccc2)CC1,-5.81
20,Cc1ccc(SCCNC(=O)c2ccccc2)cc1,-0.806
21,COc1ccc(CCNC(=O)c2cc(-c3ccc4c(c3)OCO4)on2)cc1OC,-4.11

row,Structure (SMILES),"hERG current change (%, negative = inhibition) at 10uM [%]"
1,O=C(Nc1cccc(Cl)c1)Nc1cc(S(=O)(=O)N2CCOCC2)ccc1N1CCCC1,-38.9
2,Nc1nnc(-c2ccccc2)c(-c2ccccc2)n1,-10.7
3,O=C(Nc1ccc2c(c1)C(=O)OC2)c1ccc(C(F)(F)F)cc1,17.3
4,COc1ccc(-c2cc(C(=O)N3CCc4ccccc4C3)no2)cc1,-0.668
5,COc1ccccc1C(=O)NC(CCSC)C(=O)NNC(=O)C(C)Oc1ccccc1F (stereo not shown),0.592
6,O=Cc1cn(Cc2ccccc2)nc1-c1cccnc1,7.48
7,Cc1occc1C(=O)NNC(=S)NCc1ccccc1,6.47
8,N=c1oc2ccccc2cc1C(=O)Nc1ccc(F)cc1,16.5
9,CC(C)OC(=O)CSc1nnc(-c2ccc(Cl)cc2Cl)o1,-7.24
10,NS(=O)(=O)c1cc(C(=O)OCC(=O)Nc2ccccc2[N+](=O)[O-])ccc1Cl,-6.13
11,O=C(N1CCN(c2ccc(F)cc2)CC1)C1(c2cccs2)CCOCC1,-33
12,COc1ccc(C(c2nnnn2Cc2ccccc2)N2CCN(C(=O)c3ccco3)CC2)cc1 (stereo not shown),-60.6
13,Cc1oc(-c2ccc(Cl)cc2)nc1CN1CCCC(C(=O)NC2CC2)C1 (stereo not shown),-81.3
14,COc1ccccc1S(=O)(=O)Cc1ccc(C(=O)NCc2ccco2)o1,-33.5
15,CCOC(=O)c1sc2c(c1C)c(=O)n(Cc1ccccc1)c(=O)n2CCN(C)C,-58.9
16,Oc1c(N=NC(=S)Nc2ccccc2F)c2ccccc2n1Cc1ccc(F)cc1,18.7
17,Cc1nc(-c2ccc(NC(=O)Cc3ccccc3)cc2)cs1,21.1
18,CCOC(=O)c1cnc2c(C(=O)OC)cccc2c1NCc1cccnc1,-70.5
19,O=C(c1ccc([N+](=O)[O-])cc1)N1CCN(C(=O)c2cccs2)CC1,-70.3
